Compound activity (PubChem BioAssay)
This is a sample that favours compounds with a hit; in the whole collection about 7.5% have one here.
VACV Venus inh: inhibitors of vaccinia virus (Venus reporter); AID 720580; Vaccinia virus Venus reporter expression, fluorescence; Potency, µM (top dose mostly 36.5 µM), usual class: inhibitors; 330,000 compounds, 0.46% hits; calls by dose curve; tested in A549 cells; also: nearly all actives have a fitted effect of over 30% in size
VACV mCherry inh: inhibitors of vaccinia virus infection (mCherry reporter signal); Potency, µM (titrated, usually from 36.5 µM), hits mostly inhibitors; 310,000 compounds, 0.63% hits; AID 720579; Vaccinia virus mCherry reporter infection, fluorescence; calls by dose curve; tested in A549 cells; also: nearly all actives have a fitted effect of over 35% in size
Giardia FBPA inh: Giardia lamblia aldolase inhibition; A8B2U2; purified Giardia FBPA; Potency, µM (doses to about 59.6 µM), most hits filed as inhibitors; 290,000 compounds, 0.71% hits; AID 2451; also: nearly all actives have a fitted effect of over 55% in size
Target sequence (A8B2U2 whole entry, looked up): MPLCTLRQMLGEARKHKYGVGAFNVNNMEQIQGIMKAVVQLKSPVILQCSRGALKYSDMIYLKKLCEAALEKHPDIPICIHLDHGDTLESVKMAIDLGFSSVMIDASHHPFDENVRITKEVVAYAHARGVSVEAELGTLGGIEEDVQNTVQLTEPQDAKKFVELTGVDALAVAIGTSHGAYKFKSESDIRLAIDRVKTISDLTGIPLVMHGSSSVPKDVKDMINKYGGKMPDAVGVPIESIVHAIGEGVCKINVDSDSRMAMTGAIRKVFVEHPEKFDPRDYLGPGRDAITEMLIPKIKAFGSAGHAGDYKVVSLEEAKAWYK
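40 nM FBPA preincubated 10 min at RT with compound (up to 57.5 uM final), then substrate plus GAPDH/TPI/NAD/arsenate coupling and diaphorase/resazurin added. Fluorescence read after 20 min at RT, 525/598 nm.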
FMDV inh: blocks foot and mouth disease virus; AID 1159524; 410,000 compounds, 1.2% hits; Potency, µM (highest dose often 57.9 µM), hits mostly inhibitors; FMDV antiviral cell-based qHTS; calls by dose curve; tested in HEK293T cells; also: read-out not given here; nearly all actives have a fitted effect of over 45% in size
HCV inh: inhibitors of hepatitis C virus infection | Potency, µM (titrated, usually from 41.8 µM), hits mostly inhibitors | Huh7.5.1 HCVcc-Cre infection, luciferase reporter, 44 h | 340,000 compounds, 3.4% hits | AID 651820
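After 44 h co-culture of compound, cells and HCVcc-Cre (~0.5 moi), substrate is added for 15 min at room temperature and luciferase measured over 15 sec. Cells were seeded at 1,000/well and pre-cultured 4 h.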
HCMV antiviral: inhibitors of human cytomegalovirus. HFF cells, HCMV-luciferase reporter, 72 h; hits give low values. activity change, negative = inhibition, % at 57.5 µM. 410,000 compounds, 4.5% hits. AID 1259415; in the data active = activity change below about -60%; inconclusive = no clear call, values can overlap the other calls; inactive = above about -39%
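Cell-based, HFFs, 1000 cells/well, 16 h 37C; cpds in DMSO + HCMV-luc, MOI 1 PFU/cell; 72 h 37C; OneGlo luminescence after 5 min RT; norm. to buffer vs Salinomycin 10uM.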
A number is an active result; [ ] = remark or other dose. Unless noted, calls follow the shape of the dose curve; as a rule, active = well fitted curve in the direction sought with a large enough effect; inconclusive = small, poorly fitted or top-dose-only effect, or another doubt; inactive = no such curve, though single readings can be large; an effect the other way counts as inactive or inconclusive.

What do the screens show for `Cc1ccc(-n2ncc(C(=O)N3CCN(C4CCCCC4)CC3)c2C2CCN(C(=O)OC(C)(C)C)CC2)cc1C`?
VACV Venus inh: inactive; VACV mCherry inh: inactive; FMDV inh: inconclusive; HCMV antiviral: inactive

How did CCC(C)[C@H](NC(=O)c1cc2cc(Cl)ccc2n1C)C(=O)N1CCC[C@H]1C(=O)O (stereo not given in full) do in these assays?
VACV Venus inh: inconclusive; VACV mCherry inh: inconclusive; Giardia FBPA inh: inactive; FMDV inh: inactive; HCV inh: inactive; HCMV antiviral: inactive

How did CCCN1CCC(=O)N(C(CSc2ccc(OC)cc2)CC(C)C)CC1 (stereo not given) do in these assays?
Giardia FBPA inh: inactive

What do the screens show for `COc1ccc(Cl)cc1-c1nc(SCC(=O)NCC2CCCO2)n[nH]1` (stereo not given)?
FMDV inh: inactive; HCV inh: inactive; HCMV antiviral: inconclusive

How did CCCCCCn1c(O)c(/C=N/N2CCCCCC2)c(=O)[nH]c1=O do in these assays?
VACV Venus inh: inactive[7.34 µM]; VACV mCherry inh: inactive[7.34 µM]; Giardia FBPA inh: inactive; FMDV inh: inactive; HCV inh: inactive; HCMV antiviral: -64.2

What do the screens show for `CC(C)Oc1ccc(S(=O)(=O)N2CCOCC2)cc1NC(=O)CCCSc1ccccc1`?
VACV Venus inh: inactive; VACV mCherry inh: inactive; FMDV inh: inactive; HCV inh: 11µM; HCMV antiviral: inactive

Results for Cc1cc(=O)n2nc(N3CCCC(C(=O)NC4CCCCC4C)C3)sc2n1 (stereo not given) ?
Giardia FBPA inh: inactive; FMDV inh: inactive; HCV inh: inactive; HCMV antiviral: inactive

What do the screens show for `CN(Cc1ccc(OC(F)F)cc1)C(=O)c1ccccc1Sc1ccccc1C#N`?
VACV Venus inh: inactive; VACV mCherry inh: inconclusive; FMDV inh: inactive; HCV inh: inconclusive; HCMV antiviral: -69

Results for CN(C(=O)CSc1nc2ccccc2n1Cc1cccc(C(F)(F)F)c1)c1ccccc1 ?
VACV Venus inh: inactive; VACV mCherry inh: inactive; FMDV inh: inconclusive; HCMV antiviral: inactive

What do the screens show for `O=C(Nc1nnc2n1CCS2)c1ccccc1`?
VACV Venus inh: inactive; VACV mCherry inh: inactive; FMDV inh: inactive; HCMV antiviral: -68

How did CC(C)NC(=O)C1(C)CN(S(C)(=O)=O)CC(=O)N1CC(F)(F)F (stereo not given) do in these assays?
VACV Venus inh: inactive; VACV mCherry inh: inactive; FMDV inh: inactive; HCMV antiviral: inactive

How did CN1CCN(c2nc(N3CCN(c4ccccc4)CC3)ncc2F)CC1 do in these assays?
VACV Venus inh: inconclusive; VACV mCherry inh: inconclusive; Giardia FBPA inh: inactive; HCV inh: 6.3µM; HCMV antiviral: inactive

How did COc1ccc(CCNC(=O)c2cc(COc3c(C)cccc3C)on2)c(OC)c1 do in these assays?
VACV Venus inh: inactive; VACV mCherry inh: inactive; Giardia FBPA inh: inactive; FMDV inh: inactive; HCV inh: inconclusive; HCMV antiviral: inactive

What do the screens show for `COc1ccc(/C=N/NC(=O)CCn2c3ccccc3c3ccccc32)cc1O`?
VACV Venus inh: inactive; VACV mCherry inh: inactive; Giardia FBPA inh: inactive; HCV inh: 6.31µM; HCMV antiviral: inactive

Results for CCCCc1c(O)nc(SCC(=O)Nc2ccc(OC)cc2)n(-c2ccc(C)c(C)c2)c1=O ?
VACV Venus inh: inactive; VACV mCherry inh: inactive; FMDV inh: inactive; HCMV antiviral: inactive

Results for CCOC(=O)OCC1OC(C#Cc2ccc(F)cc2F)C=CC1OC(=O)OCC (stereo not given) ?
Giardia FBPA inh: inactive[12.9 µM]

Results for Fc1cnc(Cl)nc1N1CCN(c2ccccc2)CC1 ?
VACV Venus inh: inactive; VACV mCherry inh: inactive; Giardia FBPA inh: inactive; FMDV inh: inactive; HCV inh: inactive; HCMV antiviral: inactive

How did O=S(=O)(/N=C(/NS(=O)(=O)c1ccccc1)c1ccccc1)c1ccccc1 do in these assays?
VACV Venus inh: inactive; VACV mCherry inh: inactive; Giardia FBPA inh: inactive; FMDV inh: inactive; HCV inh: inactive; HCMV antiviral: -106

What do the screens show for `CC(C)CC(=NNC(=O)c1ccncc1)c1cc(Cl)ccc1O`?
VACV Venus inh: inconclusive; VACV mCherry inh: 5.62µM; FMDV inh: inconclusive; HCV inh: 2.51µM; HCMV antiviral: -97.2

What do the screens show for `COc1ccc(OCCN2CCC(C(=O)NC(c3ccccc3)c3ccc4ccccc4n3)CC2)cc1` (stereo not given)?
VACV Venus inh: inactive; VACV mCherry inh: inactive; FMDV inh: inactive

How did O=C1CCC(=O)N1CN(C(=O)c1ccco1)c1ccc(Cl)c(Cl)c1 do in these assays?
VACV Venus inh: inactive; VACV mCherry inh: inactive; Giardia FBPA inh: inactive; FMDV inh: inactive; HCV inh: inactive; HCMV antiviral: inactive

How did CC(C)(C)c1cc(CCC(=O)NCC2CCCO2)cc(C(C)(C)C)c1O (stereo not given) do in these assays?
VACV Venus inh: inactive; VACV mCherry inh: 4µM; FMDV inh: inactive; HCV inh: inactive; HCMV antiviral: inactive

What do the screens show for `Cc1ccc(-c2cc(C#N)c(=O)n(Cc3c(Cl)cccc3Cl)c2)cc1`?
Giardia FBPA inh: inactive; FMDV inh: inactive; HCV inh: inactive; HCMV antiviral: -62

Results for COc1ccc2c(C#CCCO)c(-c3ccc(S(C)(=O)=O)cc3)sc2c1 ?
VACV Venus inh: inconclusive; VACV mCherry inh: inconclusive; FMDV inh: inactive; HCV inh: inconclusive; HCMV antiviral: inactive

Results for CC(=O)c1ccc(OCC(O)Cn2nnc3ccccc32)cc1 (stereo not given) ?
VACV Venus inh: inactive; VACV mCherry inh: inactive; Giardia FBPA inh: inactive; HCV inh: inactive; HCMV antiviral: inactive

What do the screens show for `O=C(/C=C/[C@H]1O[C@@H](n2ccc(=O)[nH]c2=O)[C@H](O)[C@@H]1O)NC(c1ccccc1)c1ccccc1`?
VACV Venus inh: inactive; VACV mCherry inh: inactive; FMDV inh: inactive; HCMV antiviral: inactive

Results for COc1c(F)c(F)c(C(=O)Nc2ccc(N3CCN(C(C)=O)CC3)c(Cl)c2)c(F)c1F ?
Giardia FBPA inh: inactive; FMDV inh: inconclusive; HCV inh: inconclusive; HCMV antiviral: -83

How did O=C1CSC(c2cccc([N+](=O)[O-])c2)N1Cc1ccccc1 (stereo not given) do in these assays?
VACV Venus inh: inactive; VACV mCherry inh: inactive; Giardia FBPA inh: inactive; FMDV inh: inconclusive; HCV inh: inactive; HCMV antiviral: inactive

Results for Cc1ccc(-c2ccc(C(=O)NCCCNC(=O)c3cnccn3)o2)cc1Cl ?
VACV Venus inh: inactive; VACV mCherry inh: inactive; Giardia FBPA inh: inactive; FMDV inh: inactive; HCV inh: inactive; HCMV antiviral: inactive

Results for COc1cccc(-c2ccc3c(c2)C2CC3CCN2C(C)=O)c1 (stereo not given) ?
VACV Venus inh: inactive; VACV mCherry inh: inactive; FMDV inh: inconclusive; HCV inh: inconclusive; HCMV antiviral: inactive

Results for O=C(/C=C/c1ccccc1)N1CCCC1CO (stereo not given) ?
Giardia FBPA inh: inactive[12.9 µM]

How did C/C=C(/C)C(=O)OC1c2c(ccc3ccc(=O)oc23)OC(C)(C)C1OC(=O)/C(C)=C\C (stereo not given) do in these assays?
VACV Venus inh: inactive; VACV mCherry inh: inactive; Giardia FBPA inh: inactive; FMDV inh: 28µM; HCV inh: inactive; HCMV antiviral: inactive
